Experimental findings from PubChem BioAssay (EPA / NIEHS) are described below.

Experiment [1] in a line: ATG_ERE_CIS: Attagene CIS-FACTORIAL HepG2 Assay for Estrogen Response Element (ERE) (AID 2282940; active means hit-call score of the fitted dose curve at least 0.9, where 1 is the maximum; inactive means score below 0.9). Conditions: HepG2 ERE cis-reporter, Attagene RNA transcript; actives raise or lower the signal. A digest of the protocol:
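Measuring endogenous transcription factor output, the assay doses transfected HepG2 cells for 24 hours and quantifies reporter transcripts by fluorescent RT-PCR and capillary electrophoresis, with DMSO as baseline.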

The target in experiment [2] is Estrogen-related receptor gamma (Homo sapiens) (UniProt P62508). In words: ATG_ERRg_TRANS: Attagene TRANS-FACTORIAL HepG2 Assay for human Estrogen-Related Receptor gamma (ERRg) (AID 2282977).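 Further: hits increase reporter signal over DMSO so potencies reflect activators.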 Conditions: HepG2 Attagene TRANS reporter, ERRg transactivation. A digest of the protocol: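 Readout: fluorescent reporter-mRNA fragments resolved by capillary electrophoresis after RT-PCR and HpaI cut. Cells: transiently transfected HepG2 carrying GAL4-UAS reporters driven by exogenous NR-Gal4 chimeras, dosed 24 h. Activity fitted upward relative to DMSO baseline.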

The target of experiment [3] is Steroid hormone receptor ERR1 (Homo sapiens) (UniProt P11474). In words: ATG_ERRa_TRANS: Attagene TRANS-FACTORIAL HepG2 Assay for human Estrogen-Related Receptor alpha (ERRa) (AID 2282971). Particulars: HepG2 Attagene TRANS reporter, ERRa transactivation. A digest of the protocol:
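Reporter transcripts from ERRa-Gal4 chimera activity measured in transiently transfected human HepG2 cells 24 hours after dosing, using RT-PCR with 6-FAM primer extension, HpaI digestion and capillary electrophoresis; DMSO is baseline.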

Experiment [4] has as its target Bile acid receptor (Homo sapiens) (UniProt Q96RI1). In words: ATG_FXR_TRANS: Attagene TRANS-FACTORIAL HepG2 Assay for Farnesoid X Receptor (FXR) (AID 2282979).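 Further: hits raise reporter mRNA above DMSO so AC50 marks FXR activation.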 Conditions: HepG2 Attagene TRANS FXR-GAL4 reporter transcription. The method in brief:
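Reporter transcripts from transfected HepG2 cells were measured 24 h after dosing, using RT-PCR with capillary electrophoresis of 6-FAM-labelled fragments. The read-out reflects activity of exogenous FXR-Gal4 chimera on GAL4-UAS units, with induction relative to DMSO.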

Experiment [5] can be described thus: BSK_3C_uPAR: BioMAP Diversity Plus: 3C Assay for Urokinase-type plasminogen activator receptor (uPAR) Biomarker Activity (AID 2282998; active means hit-call score of the fitted dose curve at least 0.9, where 1 is the maximum; inactive means score below 0.9). Conditions: BioMAP 3C HUVEC, uPAR biomarker ELISA; actives raise or lower the signal. The method in brief:
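Readout: ELISA for surface uPAR. System: human umbilical vein endothelial primary cells, 24 h after chemical exposure. Analysis: bidirectional fit, DMSO baseline.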
Background: An ELISA detects its analyte on a solid surface through an enzyme-linked reagent.

Read-out in experiment [6]: Monocyte Chemoattractant Protein-1 (MCP1), CCL2 (gene 6347)
In words: BSK_4H_MCP1: BioMAP Diversity Plus: 4H Assay for Monocyte Chemoattractant Protein-1 (MCP1) Biomarker Activity (AID 2283018; active means hit-call score of the fitted dose curve at least 0.9, where 1 is the maximum; inactive means score below 0.9). Conditions: primary human endothelial cells (HUVEC); actives raise or lower the signal. The method in brief: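 HUVEC primary cells, 24 h post-dose, MCP-1 by ELISA. Gain or loss of signal fitted bidirectionally vs DMSO baseline. Cytotoxicity: SRB stain (0.1% after 10% TCA fixation), read 560 nm, parallel cultures.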

Read-out in experiment [7]: Monokine induced gamma interferon (MIG), CXCL9 (gene 4283)
The experiment in a line: BSK_3C_MIG: BioMAP Diversity Plus: 3C Assay for Monokine induced gamma interferon (MIG) Biomarker Activity (AID 2283021; active means hit-call score of the fitted dose curve at least 0.9, where 1 is the maximum; inactive means score below 0.9;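 on AC50: MIG protein level measured by immunoassay in the treated endothelial cultures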). Conditions: primary human endothelial cells (HUVEC); actives raise or lower the signal. The method in brief: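 HUVEC, 3C system; 24 h chemical exposure; MIG by ELISA; bidirectional fit vs DMSO baseline.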

Read-out in experiment [8]: Urokinase-type plasminogen activator receptor (uPAR), PLAUR (gene 5329)
In words: BSK_4H_uPAR: BioMAP Diversity Plus: 4H Assay for Urokinase-type plasminogen activator receptor (uPAR) Biomarker Activity (AID 2283030; active means hit-call score of the fitted dose curve at least 0.9, where 1 is the maximum; inactive means score below 0.9). Particulars: primary human endothelial cells (HUVEC); actives raise or lower the signal. A digest of the protocol: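 uPAR level read by ELISA on HUVEC cultures (BioMAP 4H) 24 h post-dosing, analyzed for gain or loss relative to DMSO. Parallel SRB staining assessed overt cytotoxicity.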

Read-out in experiment [9]: Plasminogen activator inhibitor-1 (PAI1), SERPINE1 (gene 5054)
The experiment in a line: BSK_BE3C_PAI1: BioMAP Diversity Plus: BE3C Assay for Plasminogen activator inhibitor-1 (PAI1) Biomarker Activity (AID 2283037; active means hit-call score of the fitted dose curve at least 0.9, where 1 is the maximum; inactive means score below 0.9). Particulars: primary human bronchial epithelial cells; actives raise or lower the signal. A digest of the protocol:
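ELISA read-out of PAI-1 from human bronchial epithelial primary cells, 24 h post-dosing; bidirectional curve fit vs DMSO baseline, gain or loss of signal scored.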

Read-out in experiment [10]: Tissue plasminogen activator (tPA), PLAT (gene 5327)
The experiment in a line: BSK_BE3C_tPA: BioMAP Diversity Plus: BE3C Assay for Tissue plasminogen activator (tPA) Biomarker Activity (AID 2283041; active means hit-call score of the fitted dose curve at least 0.9, where 1 is the maximum; inactive means score below 0.9;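 on outcome: tPA level quantified by ELISA one day after compound addition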). Conditions: primary human bronchial epithelial cells; actives raise or lower the signal. A digest of the protocol:
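ELISA read-out of tPA on human primary bronchial epithelial cells, 24 h post-dosing; bidirectional fit vs DMSO negative control/baseline.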

Read-out in experiment [11]: Thrombomodulin, THBD (gene 7056)
The experiment in a line: BSK_CASM3C_Thrombomodulin: BioMAP Diversity Plus: CASM3C Assay for Thrombomodulin Biomarker Activity (AID 2283051; active means hit-call score of the fitted dose curve at least 0.9, where 1 is the maximum; inactive means score below 0.9;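 further: thrombomodulin protein level measured by ELISA 24 h after dosing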). Conditions: primary human coronary artery smooth muscle cells; actives raise or lower the signal.

The nature of experiment [12]: ACEA_ER_AUC_viability: ACEA Biosciences xCELLigence Real-Time Cell Analysis on Estrogen Receptor Agonism for Viability (AID 2283782).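 Further: hit means loss of impedance signal meaning reduced cell growth or viability.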 A digest of the protocol:
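Viability endpoint: reduced impedance area under the curve relative to DMSO, recorded by real-time electrode sensing over ~80 h of continuous exposure. Duplicate plates of T47D in hormone-depleted medium; eight concentrations, 1:4 dilutions, 100 uM maximum.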

Experiment [13] is described as follows: CCTE_Harrill_HTTr_Viability_MCF7: CCTE's 6-hour Cell Viability Assessment for the High-Throughput Transcriptomics (HTTr) Platform, in MCF-7 cells cultured in DMEM + 10% fetal bovine serum, Harrill Lab (AID 2284010; active means hit-call score of the fitted dose curve at least 0.9, where 1 is the maximum; inactive means score below 0.9). A digest of the protocol:
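PI exclusion, high-content imaging; 8-pt dilution series, 6 h exposure; bidirectional fit vs DMSO (neg. ctrl/baseline); gain of signal = loss of membrane integrity.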

Experiment [14] addresses Estrogen receptor beta (Homo sapiens) (UniProt Q92731). The experiment in a line: OT_ER_ERbERb_0480: Odyssey Thera (OT) 8-hour HEK293T Protein-Complementation Assay for Estrogen Receptor-beta/-beta Homodimer (AID 2283357). The method in brief: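 ER-beta LBD homodimer PCA stably expressed in HEK293T; 8 h compound exposure, then formaldehyde fixation and Draq5 staining. Gain in nuclear/cytoplasmic fluorescence intensity versus DMSO vehicle, read on laser scanning cytometer.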

Experiment [15] has the same target. In words: OT_ER_ERbERb_1440: Odyssey Thera (OT) 24-hour HEK293T Protein-Complementation Assay for Estrogen Receptor-beta/-beta Homodimer (AID 2283380).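 Further: scored as signal increase over DMSO baseline for both agonists and antagonists.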 A digest of the protocol:
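Fluorescence increase, nuclear for agonists or whole-cell for antagonists, relative to DMSO vehicle, quantified by laser scanning cytometer after fixation and Draq5 staining. Readout from 24 h treatment of HEK293T cells carrying complementation-paired ER beta LBD (aa 310-547).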

Experiment [16] concerns the target Retinoic acid receptor RXR-alpha (Homo sapiens) (UniProt P19793). In words: OT_NURR1_NURR1RXRa_0480: Odyssey Thera (OT) 8-hour HEK293T Protein Complementation Assay for Nurr1/retinoid X receptor (RXR) (AID 2283385). The method in brief: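 Read-out: fluorescence from protein-fragment complementation between Nurr1 and RXRα in human HEK293T cells, 8 h after dosing. DMSO served as negative control; increased signal counted as activity.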

For experiment [17] the target is unchanged. The experiment in a line: OT_NURR1_NURR1RXRa_1440: Odyssey Thera (OT) 24-hour HEK293T Protein Complementation Assay for Nurr1/retinoid X receptor (RXR) (AID 2283386). A digest of the protocol: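 Fluorescence PCA read-out; HEK293T; 24 h post-dose; bait/prey fused to reporter fragments; gain-of-signal fit vs DMSO negative control.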
Experiment [18] deals with Peroxisome proliferator-activated receptor gamma (Homo sapiens) (UniProt P37231). The experiment in a line: OT_PPARg_PPARgSRC1_1440: Odyssey Thera (OT) 24-hour Protein-Complementation Assay for Peroxisome Proliferator-activated Receptor Gamma/ SRC-1 Co-activator (AID 2283388).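 Further: nuclear to cytoplasmic ratio of reconstituted Venus YFP fluorescence in fixed imaged cells.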 The method in brief:
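Readout is the 488 nm N/C fluorescence ratio from fixed, Draq5-stained HEK293T cells after 24 h compound exposure. Cells carried transiently transfected PPARg and SRC-1 fused to Venus fragments, transfected 48 h before treatment.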

The nature of experiment [19]: ACEA_AR_agonist_AUC_viability: ACEA Biosciences xCELLigence Real-Time Cell Analysis on Androgen Receptor Agonism for Viability (AID 2283775).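 On AC50: viability read 80 hours after compound addition.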 The method in brief: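 Viability endpoint from xCELLigence impedance in 22Rv1 prostate cells at 80 h. Eight-point series, 100 uM maximum final.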
Experiment [20] is described as follows: ACEA_AR_antagonist_AUC_viability: ACEA Biosciences xCELLigence Real-Time Cell Analysis on Androgen Receptor Antagonism for Viability (AID 2283776).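 Further: 22Rv1 human prostate cancer cells growing on impedance electrode plates; hits lower the growth signal relative to DMSO meaning cytotoxicity.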 The method in brief: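 Impedance read-out (RT-CES): area under growth curve at 80 h post-dose, loss of signal scored vs DMSO baseline. 22Rv1 cells; 8-pt 1:4 series, top 100 uM final, ≤0.5% DMSO; biological duplicate.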

Records with an inconclusive call do not appear. The source holds several records for some structures; these can differ, active in one and inactive in another. Activity calls are given as the source filed them. How the source made its calls, unless noted: active means hit-call score of the fitted dose curve at least 0.9, where 1 is the maximum; inconclusive means response in the unintended direction; inactive means score below 0.9.

Estrogen-related receptor gamma (Homo sapiens), sequence (P62508 whole entry, looked up, the tested form may be a part): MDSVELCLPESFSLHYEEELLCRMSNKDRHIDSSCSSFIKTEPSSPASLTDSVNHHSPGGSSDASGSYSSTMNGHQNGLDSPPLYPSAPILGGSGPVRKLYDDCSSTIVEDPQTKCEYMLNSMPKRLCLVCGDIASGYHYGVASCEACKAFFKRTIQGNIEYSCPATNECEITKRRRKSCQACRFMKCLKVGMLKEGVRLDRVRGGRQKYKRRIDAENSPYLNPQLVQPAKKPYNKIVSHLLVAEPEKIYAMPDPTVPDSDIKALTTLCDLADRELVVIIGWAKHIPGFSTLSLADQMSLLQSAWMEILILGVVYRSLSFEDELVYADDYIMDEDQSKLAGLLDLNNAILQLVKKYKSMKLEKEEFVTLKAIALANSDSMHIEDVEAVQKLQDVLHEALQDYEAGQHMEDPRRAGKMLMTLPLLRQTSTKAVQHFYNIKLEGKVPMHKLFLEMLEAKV
Steroid hormone receptor ERR1 (Homo sapiens), sequence (P11474 whole entry, looked up, the tested form may be a part): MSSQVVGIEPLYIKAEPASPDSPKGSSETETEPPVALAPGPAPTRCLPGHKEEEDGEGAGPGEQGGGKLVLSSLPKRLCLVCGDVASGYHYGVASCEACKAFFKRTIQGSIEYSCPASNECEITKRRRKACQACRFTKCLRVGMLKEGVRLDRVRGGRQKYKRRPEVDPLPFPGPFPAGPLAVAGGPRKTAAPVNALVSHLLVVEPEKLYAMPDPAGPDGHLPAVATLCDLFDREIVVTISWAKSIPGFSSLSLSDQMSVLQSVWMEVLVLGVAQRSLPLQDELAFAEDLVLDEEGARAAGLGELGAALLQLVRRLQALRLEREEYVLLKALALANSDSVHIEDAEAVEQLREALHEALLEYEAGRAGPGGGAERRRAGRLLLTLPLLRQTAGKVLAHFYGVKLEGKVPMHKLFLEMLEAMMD
Estrogen receptor beta (Homo sapiens), sequence (Q92731 whole entry, looked up, the tested form may be a part): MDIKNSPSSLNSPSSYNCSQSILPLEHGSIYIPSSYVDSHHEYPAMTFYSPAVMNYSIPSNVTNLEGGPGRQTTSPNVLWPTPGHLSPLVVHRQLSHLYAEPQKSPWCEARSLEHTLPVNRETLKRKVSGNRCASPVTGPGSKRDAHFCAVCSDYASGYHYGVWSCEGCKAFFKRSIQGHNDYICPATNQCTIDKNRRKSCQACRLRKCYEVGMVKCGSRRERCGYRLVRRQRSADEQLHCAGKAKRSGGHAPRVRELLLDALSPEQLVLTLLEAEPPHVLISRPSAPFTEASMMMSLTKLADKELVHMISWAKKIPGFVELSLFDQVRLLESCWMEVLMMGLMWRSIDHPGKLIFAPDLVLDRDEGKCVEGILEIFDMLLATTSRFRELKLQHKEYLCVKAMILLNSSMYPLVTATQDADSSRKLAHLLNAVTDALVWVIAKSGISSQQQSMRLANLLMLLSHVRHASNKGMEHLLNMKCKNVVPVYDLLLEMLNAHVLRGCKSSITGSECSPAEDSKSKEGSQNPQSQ
Bile acid receptor (Homo sapiens), sequence (Q96RI1 whole entry, looked up, the tested form may be a part): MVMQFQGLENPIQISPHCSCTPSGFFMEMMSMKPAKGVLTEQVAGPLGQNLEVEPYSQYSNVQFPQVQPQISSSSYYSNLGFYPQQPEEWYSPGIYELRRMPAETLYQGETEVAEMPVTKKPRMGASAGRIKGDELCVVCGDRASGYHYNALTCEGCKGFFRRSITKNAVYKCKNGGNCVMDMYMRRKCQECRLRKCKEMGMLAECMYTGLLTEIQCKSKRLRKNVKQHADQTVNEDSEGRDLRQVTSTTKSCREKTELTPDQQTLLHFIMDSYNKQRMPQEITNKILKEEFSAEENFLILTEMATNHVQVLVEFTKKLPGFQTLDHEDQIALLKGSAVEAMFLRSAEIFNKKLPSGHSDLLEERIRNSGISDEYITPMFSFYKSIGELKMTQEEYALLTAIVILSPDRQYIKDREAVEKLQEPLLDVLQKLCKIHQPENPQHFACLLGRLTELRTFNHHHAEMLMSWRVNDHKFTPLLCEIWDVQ
Peroxisome proliferator-activated receptor gamma (Homo sapiens), sequence (P37231 whole entry, looked up, the tested form may be a part): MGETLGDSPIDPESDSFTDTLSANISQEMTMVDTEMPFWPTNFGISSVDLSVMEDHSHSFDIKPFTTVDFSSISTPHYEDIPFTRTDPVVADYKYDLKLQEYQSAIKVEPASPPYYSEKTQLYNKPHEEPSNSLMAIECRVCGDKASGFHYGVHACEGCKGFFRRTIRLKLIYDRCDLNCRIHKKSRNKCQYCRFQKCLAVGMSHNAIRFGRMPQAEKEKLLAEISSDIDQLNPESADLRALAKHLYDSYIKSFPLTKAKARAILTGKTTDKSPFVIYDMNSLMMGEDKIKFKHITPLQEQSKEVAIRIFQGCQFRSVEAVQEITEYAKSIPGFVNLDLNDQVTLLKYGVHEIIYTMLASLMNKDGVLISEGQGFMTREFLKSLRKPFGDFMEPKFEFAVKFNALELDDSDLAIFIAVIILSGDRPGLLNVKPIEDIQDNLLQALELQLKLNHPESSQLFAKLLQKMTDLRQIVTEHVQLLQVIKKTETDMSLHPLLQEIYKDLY
Retinoic acid receptor RXR-alpha (Homo sapiens), sequence (P19793 whole entry, looked up, the tested form may be a part): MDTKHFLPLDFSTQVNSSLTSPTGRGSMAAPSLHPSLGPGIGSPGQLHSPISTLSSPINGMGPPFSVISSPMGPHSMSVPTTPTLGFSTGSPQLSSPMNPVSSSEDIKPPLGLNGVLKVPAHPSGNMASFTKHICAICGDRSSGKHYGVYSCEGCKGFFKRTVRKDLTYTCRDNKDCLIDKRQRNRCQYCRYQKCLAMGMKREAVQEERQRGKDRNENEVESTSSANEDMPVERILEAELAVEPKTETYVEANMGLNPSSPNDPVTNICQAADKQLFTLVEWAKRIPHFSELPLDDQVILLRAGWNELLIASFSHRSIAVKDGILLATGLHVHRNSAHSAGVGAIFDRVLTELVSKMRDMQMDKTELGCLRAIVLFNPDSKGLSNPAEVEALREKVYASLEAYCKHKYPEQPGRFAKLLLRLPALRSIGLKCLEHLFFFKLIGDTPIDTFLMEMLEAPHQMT

As for `C=CC(=O)OCCCCOC(=O)C=C`, the compound was called inactive in experiment [1] and in [2].
With `Clc1ccc(-c2ccccc2)cc1`, the AC50 in [1] is 55.7 µM (active); in experiment [6], 27.5 µM (active). For the same compound, the outcome in [3], in [2], in experiment [4], in experiment [5], in experiment [7] and in experiment [8] was inactive. The result in [9], in experiment [10], in experiment [11], in [12] and in experiment [13] was inactive.
Consider `C[C@]12CCC(=O)C(O)=C1CC[C@@H]1[C@@H]2CC[C@]2(C)C(=O)CC[C@@H]12`, for which the AC50 in experiment [1] is 16.8 µM (active). Also, the outcome in experiment [13] was inactive.
As for `CN(C)CCC#N`, the call in experiment [1] and in [12] was inactive.
As for `[N-]=[N+]=CC(=O)OC[C@H](N)C(=O)O`, the outcome in experiment [13] was inactive.
For `Nc1ccccc1C(=O)OCCc1ccccc1`, the compound was classed as inactive in experiment [3] and in experiment [2].
As for `CCOC(=O)C1OC1(C)c1ccccc1` (stereo not drawn), the result in experiment [14], in experiment [16], in [17], in [18], in [19] and in experiment [12] was inactive. The AC50 in experiment [15] is 37.3 µM (active).
Regarding `[CH3][Sn]([CH3])([Cl])[Cl]`, the compound was called inactive in experiment [3], in experiment [2], in experiment [16], in experiment [18], in [19] and in [20]. Besides, in experiment [17], the AC50 was 82.1 µM (active).
Consider `CCCOC(=O)c1ccccc1C(=O)OCCC`, for which, in [1], the AC50 was 49.8 µM (active). For the same compound, the outcome in [4], in [5], in [6], in [7], in experiment [8] and in [9] was inactive. Besides, the outcome in [10] and in [11] was inactive.
Turning to `N#Cc1cccc(C#N)c1`, the outcome in experiment [12] was inactive.
`C=C(Cl)Cl`: the compound was called inactive in [1] and in [2].
Consider `CCC1CCC(=O)O1` (stereo not drawn), for which the compound was classed as inactive in [14], in experiment [15], in [17] and in experiment [20].
Consider `CC(C)[C@@H](C(=O)O[C@@H](C#N)c1cccc(Oc2ccccc2)c1)c1ccc(Cl)cc1`, for which the compound was classed as inactive in [14], in experiment [15], in experiment [18], in [19] and in experiment [20]. In addition, the AC50 in experiment [19] is 41.6 µM (active); in [20], 50 µM (active).
For the compound `CCC(C)c1cc([N+](=O)[O-])cc([N+](=O)[O-])c1OC(=O)C=C(C)C` (stereo not drawn), the AC50 is 7.18 µM (active) in experiment [5]; 5.34 µM (active) in [6]; 35.3 µM (active) in experiment [7]; 5.79 µM (active) in [8]; 11 µM (active) in [9]; 6.13 µM (active) in experiment [10]. In addition, the result in [11] was inactive.
`O=C(O)CCl`: the call in [2], in [14], in experiment [15], in [16], in [18] and in experiment [19] was inactive. For the same compound, the call in [12] was inactive.
Regarding `CC1CCC(=O)O1` (stereo not drawn), in experiment [3], the outcome was inactive.
Consider `Cl/C=C\CCl`, for which the compound was classed as inactive in experiment [3], in [12] and in experiment [13].
Consider `CCC(Br)(CC)C(=O)NC(N)=O`, for which the compound was classed as inactive in [4].

By AC50 is commonly meant the concentration at which the activity in the assay is half-maximal.
